Test results reported in PubChem BioAssay (Tox21).
Values joined by “and” are separate entries in the source; they are usually repeats but may differ in a detail not shown here. Equal entries are not always repeated. Records with an inconclusive call do not appear. Some structures have more than one record in an assay (separate samples or runs), and their calls can disagree. Active and inactive are the calls of the source. Unless noted, the call rests on the fitted dose curve; in most records, active means well fitted curve in the direction sought with a large enough effect in the repeat runs; inconclusive means weak or mixed curves; inactive means no such curve, though single readings can be large; an effect the other way counts as inactive or inconclusive.

Key:
[1] = qHTS assay for small molecule agonists of the p53 signaling pathway (AID 651631; calls by dose curve; further: nearly all actives have a fitted effect of over 15% in size; further: potency means the concentration at half of the fitted maximal effect)
Summary of the method: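 Stably transfected HCT-116 cells (beta-lactamase behind p53 response elements) get compounds after a 5 h settling period; 16 h later at 37 °C, FRET substrate is loaded and fluorescence read after 2 h.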

[2] = qHTS assay for small molecules that induce genotoxicity in human embryonic kidney cells expressing luciferase-tagged ATAD5 (AID 651632); further: nearly all actives have a fitted effect of over 15% in size
Summary of the method: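 Quantitative HTS in HEK293T expressing luciferase-tagged ATAD5, whose levels rise upon DNA damage. Exposure ran 16 hr at 37C and 5% CO2, with luminescence read 30 min after Amplite addition at room temperature.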

[3] = qHTS assay for small molecules that induce genotoxicity in human embryonic kidney cells expressing luciferase-tagged ATAD5 - cell viability (AID 651634; calls by dose curve; further: nearly all actives have a fitted effect of over 25% in size; further: potency means the concentration at half of the fitted maximal effect)
Summary of the method: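 After 15.5 hr incubation with compound at 37C, 5% CO2, HEK293T ATAD5-luciferase cells received CellTiter-Fluor reagent; fluorescence intensity was quantified following 30 min at 37C.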

[4] = qHTS assay for small molecule disruptors of the mitochondrial membrane potential - cell viability (AID 720634; calls by dose curve;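 further: human HepG2 liver cancer cells; series mostly up to about 83 µM; nearly all actives have a fitted effect of over 20% in size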)
Summary of the method: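 ATP-based luminescent viability readout (CellTiter-Glo, 30 min, room temperature) in HepG2 cells multiplexed with the m-MPI membrane potential dye; compound exposure lasted 1 hr at 37 C.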

[5] = qHTS assay for small molecule disruptors of the mitochondrial membrane potential (AID 720635); further: potency means the concentration at half of the fitted maximal effect
Summary of the method: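 Mitochondrial membrane potential tracked with Mito-MPS dye, red aggregates (ex 540/em 590 nm) against green monomers (ex 490/em 535 nm). Compound treatment 1 hr at 37C, dye 30 min in HepG2.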

[6] = qHTS assay to test for compound auto fluorescence at 535 nm (green) in HepG2 cells (AID 720675)
[7] = qHTS assay to test for compound auto fluorescence at 460 nm (blue) in HEK293 cells (AID 720678)
Summary of the method: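 Blue-channel (Ex/Em 405/460 nm) intensity measured in HEK293 cultures after overnight compound exposure at 37C; signal expressed relative to triamterene. Cells plated 2,000 per well in 10% dialyzed FBS medium and allowed 4-5 hr to attach.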

[8] = qHTS assay to test for compound auto fluorescence at 590 nm (red) in HEK293 cells (AID 720679)
Summary of the method: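 Red-channel autofluorescence (Ex/Em 540/590 nm; Rose Bengal sodium reference) was measured after overnight 37C, 5% CO2 exposure of attached HEK293 cells, 2,000 per well in medium with 10% dialyzed FBS.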

[9] = qHTS assay to test for compound auto fluorescence at 590 nm (red) in HepG2 cells (AID 720674)
Summary of the method: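 1 hr compound incubation on HepG2 cells, 37 C, 5% CO2; plate read ex 540 nm / em 590 nm; intensities reported as Rose Bengal sodium equivalents.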

[10] = qHTS assay for small molecule agonists of the p53 signaling pathway - cell viability (AID 651633; calls by dose curve; further: nearly all actives have a fitted effect of over 30% in size; further: potency means the concentration at half of the fitted maximal effect;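 on activity change, negative = cytotoxicity: p53RE-bla HCT reporter cells with a stable beta-lactamase p53 reporter; series mostly up to about 83 µM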)
Summary of the method: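 Viability counter-read: CellTiter-Glo luminescence (30 min, room temperature) in the same p53RE-bla plates. These plates had been exposed to compounds for 16 h at 37 C.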
On the % scale 0 is the no-effect control and ±100 the full control effect.

Cc1cc(C)n(CO)n1
inactive: Potency [1] | Potency [2] | Potency [3] | Potency [4] | Potency [5] | outcome [6] | Potency [7] | outcome [8]

O=C(OCCCCCOC(=O)c1ccccc1)c1ccccc1
inactive: Potency [1] | Potency [2] | Potency [3] | outcome [9] | outcome [6] | Potency [7] | outcome [8]

CC1(COc2ccc(CC3SC(=O)NC3=O)cc2)CCCCC1 (centres undefined)
active: Potency [1] 33.5 µM | Potency [10] 26.6 µM
inactive: Potency [2] | outcome [9] | outcome [6] | Potency [7] | outcome [8]

C/C=C1\[C@H]2C=C(C)C[C@]1(N)c1ccc(=O)[nH]c1C2
inactive: Potency [1] | Potency [2] | Potency [3] | Potency [4] | outcome [9] | outcome [6] | Potency [7] | outcome [8]

CC(=O)Nc1ccccc1O
inactive: Potency [1] | Potency [10] | Potency [3] | Potency [4] | outcome [9] | outcome [6] | Potency [7] | outcome [8]

C/C(=C\C(C)CC(C)CC(C)C)C1CC(=O)OC1=O (centres undefined)
inactive: Potency [1] | Potency [2] | Potency [3] | Potency [4] | Potency [5] | outcome [9] | outcome [6] | Potency [7]

CCOc1cc(OCC)c(C(C)=O)cc1OCC
inactive: Potency [1] | Potency [2] | Potency [10] | Potency [4] | outcome [6] | Potency [7] | outcome [8]

Cc1ccc2ccccc2c1[N+](=O)[O-]
inactive: Potency [1] | Potency [10] | outcome [9] | outcome [6] | Potency [7] | outcome [8]

CCc1cnc(C(=O)O)c(C(=O)O)c1
inactive: Potency [1] | Potency [2] | Potency [3] | Potency [4] | Potency [5] | outcome [9] | outcome [6] | Potency [7] | outcome [8]

C=C[Si](OCC)(OCC)OCC
inactive: Potency [1] | Potency [10] | Potency [4] | outcome [6] | Potency [7]

Cc1cc(C)c(C)c(O)c1
inactive: Potency [1] | Potency [2] | Potency [3] | Potency [4] | outcome [6] | Potency [7] | outcome [8]

CCCCCCCCS
inactive: Potency [1] | Potency [2] | Potency [4] | Potency [5] | outcome [9] | outcome [6] | Potency [7] | outcome [8]

CC(CCl)OC(C)CCl (centres undefined)
inactive: Potency [1] | Potency [2] | Potency [3] | Potency [4] | Potency [5] | outcome [9] | outcome [6] | Potency [7] | outcome [8]

S=c1[nH][nH]c(=S)s1
inactive: Potency [1] | Potency [2] | Potency [3] | Potency [4] | outcome [9] | outcome [6] | Potency [7] | outcome [8]

C[C@]12CCC(=O)C=C1[C@@H]1C[C@@H]1[C@H]1[C@@H]3[C@@H]4C[C@@H]4[C@@]4(CCC(=O)O4)[C@@]3(C)CC[C@@H]12
inactive: Potency [1] | Potency [2] | Potency [3] | outcome [9] | outcome [6] | Potency [7] | outcome [8]

Cc1ccc(S(=O)(=O)NC(=O)NC2CCCC2)cc1
inactive: Potency [1] | Potency [2] | Potency [3] | Potency [4] | outcome [6] | Potency [7] | outcome [8]

Nc1ccc(-c2ccc(F)cc2)cc1
inactive: Potency [1] | Potency [10] | Potency [3] | outcome [9] | outcome [6] | Potency [7] | outcome [8]

Cc1c(Nc2ncccc2C(=O)O)cccc1C(F)(F)F
active: Potency [5] 9.02 µM
inactive: Potency [1] | Potency [2] | Potency [3] | Potency [4] | fluorescence, relative to Rose Bengal [9] 0.539% [at 18.6 µM] | fluorescence, % of fluorescein control [6] -0.0599% [at 18.6 µM] | fluorescence, % of triamterene [7] 0.0756% [at 18.6 µM] | fluorescence, % of fluorescent control [8] 0.0414% [at 18.6 µM]

Sc1nc(S)nc(S)n1
inactive: Potency [1] | Potency [2] | Potency [3] | Potency [4] | outcome [9] | outcome [6] | Potency [7] | outcome [8]

CCOC(OCC)OCC
inactive: Potency [1] | Potency [2] | Potency [3] | Potency [4] | outcome [9] | outcome [6] | Potency [7] | outcome [8]

OCCCO
inactive: Potency [1] | Potency [2] | outcome [9] | outcome [6] | Potency [7]

CC(C)Oc1ccccc1O
inactive: Potency [1] | Potency [2] | Potency [5] | outcome [9] | outcome [6] | Potency [7] | outcome [8]

CCCCCCOC(=O)c1ccccc1
inactive: Potency [1] | Potency [2] | Potency [3] | Potency [4] | Potency [5] | outcome [9] | outcome [6] | Potency [7] | outcome [8]

Cc1nc(C)c(C)nc1C
inactive: Potency [1] | Potency [2] | Potency [10] | outcome [6] | Potency [7] | outcome [8]

C/C(=C(\CCO)SS/C(CCO)=C(\C)N(C=O)Cc1cnc(C)nc1N)N(C=O)Cc1cnc(C)nc1N
inactive: Potency [1] | Potency [2] | Potency [10] | outcome [9] | outcome [6] | Potency [7] | outcome [8]

CC1=CC(=C(c2ccc(N)cc2)c2ccc(N)cc2)C=CC1=N
inactive: Potency [2] | Potency [10] | activity, negative = cytotoxicity [3] -19.8% [at 8.08 µM] | activity change, negative = cytotoxicity [4] -6.69% [at 8.08 µM] | outcome [9] | outcome [6] | Potency [7] | outcome [8]
active: Potency [3] 11.9 µM | Potency [5] 221 nM and 55 nM

O=C(O)c1cc(C(=O)O)c(C(=O)O)cc1C(=O)O
inactive: Potency [1] | Potency [2] | Potency [3] | Potency [4] | outcome [6] | Potency [7]

Cc1c(N=C=O)cccc1N=C=O
inactive: Potency [1] | Potency [2] | Potency [3] | Potency [4] | Potency [5] | outcome [9] | outcome [6] | Potency [7] | outcome [8]

CC(C)=CCC/C(C)=C/C=N/O
inactive: Potency [1] | Potency [2] | Potency [3] | Potency [4] | Potency [5] | outcome [9] | outcome [6] | Potency [7] | outcome [8]

O=C(c1ccc(Cl)cc1)c1ccc(Cl)cc1
inactive: Potency [1] | Potency [2] | Potency [4] | outcome [9] | outcome [6] | Potency [7] | outcome [8]

O=C(O)c1ccc(O)c(O)c1
inactive: Potency [2] | Potency [10] | Potency [3] | Potency [4] | outcome [9] | outcome [6] | Potency [7] | outcome [8]
